# Data taken from ChEMBL document CHEMBL1961873, “Compounds: GSK PKIS; Assays: Nanosyn kinase panel” (2012).
# Assays:
# [1] = target: T1, 3-phosphoinositide-dependent protein kinase 1 (Homo sapiens) (UniProt O15530); details: at 0.1 µM;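 further: values are mean inhibition of PDK1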
# T1 sequence (whole entry): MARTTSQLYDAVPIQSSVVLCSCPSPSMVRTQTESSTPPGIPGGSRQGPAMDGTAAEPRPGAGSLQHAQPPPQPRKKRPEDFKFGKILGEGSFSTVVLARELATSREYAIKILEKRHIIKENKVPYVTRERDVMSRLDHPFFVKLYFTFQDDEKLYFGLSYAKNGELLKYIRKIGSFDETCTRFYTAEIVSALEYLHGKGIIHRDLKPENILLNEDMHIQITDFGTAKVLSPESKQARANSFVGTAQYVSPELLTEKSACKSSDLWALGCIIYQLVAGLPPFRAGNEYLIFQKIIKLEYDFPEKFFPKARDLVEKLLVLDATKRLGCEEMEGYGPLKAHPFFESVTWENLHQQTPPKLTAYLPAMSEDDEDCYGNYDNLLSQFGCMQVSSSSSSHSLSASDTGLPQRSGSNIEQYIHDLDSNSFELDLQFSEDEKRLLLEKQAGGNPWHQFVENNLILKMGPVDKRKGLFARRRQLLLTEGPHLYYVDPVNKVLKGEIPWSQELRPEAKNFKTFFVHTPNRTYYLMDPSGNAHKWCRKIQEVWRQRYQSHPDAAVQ
# [2] = target: cAMP-dependent protein kinase catalytic subunit alpha (Homo sapiens) (UniProt P17612); details: at 0.1 µM
# [3] = target: cAMP-dependent protein kinase catalytic subunit alpha (Homo sapiens) (UniProt P17612); details: at 1 µM
# [4] = target: Protein kinase C alpha type (Homo sapiens) (UniProt P17252); details: at 0.1 µM
# [5] = target: Protein kinase C alpha type (Homo sapiens) (UniProt P17252); details: at 1 µM
# [6] = target: Protein kinase C beta type (Homo sapiens) (UniProt P05771); details: at 0.1 µM
# Sequence of Protein kinase C beta type (Homo sapiens) (P05771 2-671 limits assumed): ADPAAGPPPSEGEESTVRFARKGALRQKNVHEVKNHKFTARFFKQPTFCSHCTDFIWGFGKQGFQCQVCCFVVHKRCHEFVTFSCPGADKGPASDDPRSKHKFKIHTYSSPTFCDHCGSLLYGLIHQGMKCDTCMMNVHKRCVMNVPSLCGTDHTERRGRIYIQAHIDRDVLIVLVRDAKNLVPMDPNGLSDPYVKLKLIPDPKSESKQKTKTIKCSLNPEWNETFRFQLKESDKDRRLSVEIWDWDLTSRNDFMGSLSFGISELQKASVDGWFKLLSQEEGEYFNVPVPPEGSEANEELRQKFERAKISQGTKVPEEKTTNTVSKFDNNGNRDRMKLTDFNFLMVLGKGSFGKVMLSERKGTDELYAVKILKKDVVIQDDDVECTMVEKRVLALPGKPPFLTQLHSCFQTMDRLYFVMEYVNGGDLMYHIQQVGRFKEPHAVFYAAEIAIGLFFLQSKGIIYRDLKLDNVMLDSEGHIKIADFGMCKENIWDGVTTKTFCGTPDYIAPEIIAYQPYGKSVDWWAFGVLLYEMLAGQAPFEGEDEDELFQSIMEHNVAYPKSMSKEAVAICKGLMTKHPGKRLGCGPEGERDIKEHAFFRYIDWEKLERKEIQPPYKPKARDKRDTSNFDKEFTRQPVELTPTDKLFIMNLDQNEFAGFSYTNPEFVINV
# [7] = target: Protein kinase C beta type (Homo sapiens) (UniProt P05771); details: at 1 µM
# [8] = target: Protein kinase C eta type (Homo sapiens) (UniProt P24723); details: at 0.1 µM
# Sequence of Protein kinase C eta type (Homo sapiens) (P24723 whole entry): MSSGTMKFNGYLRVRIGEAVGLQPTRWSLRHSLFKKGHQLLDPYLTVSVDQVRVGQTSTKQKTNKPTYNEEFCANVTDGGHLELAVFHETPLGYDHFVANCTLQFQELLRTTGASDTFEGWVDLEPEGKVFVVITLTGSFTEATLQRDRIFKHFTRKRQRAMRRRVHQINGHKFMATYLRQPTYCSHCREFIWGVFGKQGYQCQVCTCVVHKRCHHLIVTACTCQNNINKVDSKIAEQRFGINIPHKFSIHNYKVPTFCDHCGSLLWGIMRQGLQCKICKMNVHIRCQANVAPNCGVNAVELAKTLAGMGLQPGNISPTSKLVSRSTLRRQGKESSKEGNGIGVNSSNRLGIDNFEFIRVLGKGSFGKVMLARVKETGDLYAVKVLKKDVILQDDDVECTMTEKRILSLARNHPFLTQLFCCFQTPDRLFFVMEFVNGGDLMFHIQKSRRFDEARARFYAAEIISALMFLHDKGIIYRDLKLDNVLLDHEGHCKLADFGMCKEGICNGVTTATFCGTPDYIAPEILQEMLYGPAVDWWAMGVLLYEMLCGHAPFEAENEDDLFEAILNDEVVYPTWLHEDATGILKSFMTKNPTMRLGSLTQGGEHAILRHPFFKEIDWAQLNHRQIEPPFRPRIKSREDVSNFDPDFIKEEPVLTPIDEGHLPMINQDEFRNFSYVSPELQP
# [9] = target: Protein kinase C eta type (Homo sapiens) (UniProt P24723); details: at 1 µM
# [10] = target: Protein kinase C gamma type (Homo sapiens) (UniProt P05129); details: at 0.1 µM;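 further: values are mean percent inhibition of PKC gamma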
SMILES,inhibition [1],inhibition [2],inhibition [3],inhibition [4],inhibition [5],inhibition [6],inhibition [7],inhibition [8],inhibition [9],inhibition [10]
CC1=C(C(=O)Nc2ccc3[nH]ncc3c2)C(c2ccc(Cl)c(Cl)c2)CC(=O)N1 (stereo not given),3.64%,7.32%,43.1%,0.41%,1.24%,-1.01%,-0.1%,0.22%,14.1%,1.51%
COc1cc(C)c(NC(=O)CN(C)C)cc1Nc1nc(Nc2cccc(F)c2C(N)=O)c2cc[nH]c2n1,2.96%,1.08%,-0.43%,1.34%,5.42%,-0.18%,-0.1%,1.08%,1.46%,3.92%
CCn1c(-c2nonc2N)nc2c(C#CC(C)(C)O)nc(OC[C@@H](N)c3ccccc3)cc21,0.47%,77.5%,79.3%,-2.77%,8.94%,6.21%,36%,81.4%,96.8%,8.95%
COc1cc2ncn(-c3cc(OCc4ccccc4Cl)c(C(N)=O)s3)c2cc1OC,7.8%,-0.08%,-0.94%,0%,1.42%,0.65%,0.68%,1.47%,2.19%,-0.07%
Nc1nc(-c2ccccn2)c(-c2ccc3ncccc3n2)s1,1.75%,1.32%,1.89%,1.07%,1.65%,0.07%,1.26%,5.03%,2.77%,1.52%
COc1ccccc1Nc1ncc(-c2ccccc2)o1,7.73%,1.58%,3.65%,0.95%,1.01%,1.34%,-6.48%,7.06%,7.33%,-0.19%
CN(C)c1cc2c(Nc3ccc4nc(Cc5ccccc5)[nH]c4c3)ncnc2cn1,4.68%,3.66%,2.62%,1.27%,2.33%,-1.06%,2.6%,3.25%,3.62%,3.66%
NC(=O)c1ccc(-c2nc(-c3ccccn3)c(-c3ccc4c(c3)OCO4)[nH]2)cc1,2.65%,1%,2.8%,1.23%,3.42%,-0.16%,2.78%,-0.32%,-0.29%,-0.15%
CS(=O)(=O)CCNCc1ccc(-c2ccc3ncnc(Nc4ccc(OCc5cccc(F)c5)c(C(F)(F)F)c4)c3c2)o1,2.02%,1.79%,2.53%,1.25%,1.29%,0.59%,1.62%,4.51%,4.84%,1.87%
Cc1ccc(C(=O)NC2CCCCC2)cc1-c1ccc(C(=O)NCC2CC2)cc1,3.8%,3.21%,1.86%,0.96%,2.17%,1.17%,1.93%,3.2%,-0.62%,3.68%
COc1ccc(-c2nn3ncccc3c2-c2ccnc(Nc3ccc(Cl)c(C(F)(F)F)c3)n2)cc1,0.17%,1.59%,1.26%,0.22%,-0.2%,0.17%,3.13%,2.79%,2.3%,1.74%
CC1=C(C(=O)Nc2ccc3[nH]ncc3c2)C(c2ccc3ccccc3c2)CC(=O)N1 (stereo not given),2.2%,7.18%,45.9%,1.26%,1.61%,1.81%,0.44%,4.97%,14.1%,0.67%
O=C1NC(=O)C(c2ccccc2Cl)=C1Nc1cccc(O)c1,0.81%,1.52%,2.92%,0.83%,3.41%,0.31%,5.5%,2.05%,5.24%,-3.81%
CCn1c(-c2nonc2N)nc2cncc(C(=O)N3CCNCC3)c21,2.8%,4.17%,8.74%,0.92%,1.73%,2.12%,4.3%,6.14%,4.16%,1.3%
CS(=O)(=O)CCNCc1nc(-c2ccc3ncnc(Nc4ccc(F)c(Cl)c4)c3c2)cs1,1.98%,1.17%,1.29%,0.29%,0.92%,1.56%,2.07%,1.59%,3.26%,2.71%
O=C1NC(=O)C(N2CCc3ccccc32)=C1c1ccc(Cl)cc1,1.64%,1.84%,1.95%,0.86%,1.6%,-0.46%,0.52%,0.02%,3.59%,5.52%
Fc1cccc(COc2ccc(Nc3ncnc4cc(-c5ccc[nH]5)sc34)cc2Cl)c1,1.86%,-2.47%,-0.52%,-3.29%,-1.9%,1.37%,0.9%,2.87%,4.5%,3.21%

SMILES,inhibition [1],inhibition [2],inhibition [3],inhibition [4],inhibition [5],inhibition [6],inhibition [7],inhibition [8],inhibition [9],inhibition [10]
CCc1cccc(NC(=O)Nc2ccc(Oc3ccc4nc(NC(=O)OC)[nH]c4c3)cc2)c1,2.37%,2.93%,0.86%,0.7%,0.72%,0.28%,1.12%,2.69%,2.14%,1.95%
O=C1NC(=O)C(c2ccc(Cl)cc2)=C1Nc1ccc(Cl)c(C(=O)O)c1,0.12%,-1.8%,-1.57%,-0.02%,-0.11%,-1.13%,-0.89%,-3.26%,-3.28%,0.52%
CCN1CCC(CC(=O)Nc2n[nH]c3nc(-c4cccs4)c(Br)cc23)CC1,-2.02%,-1.4%,1.75%,-0.16%,0.74%,2.07%,1.35%,-3.78%,0.16%,-1.57%
COc1ccc(-c2coc3ncnc(N)c23)cc1,0.68%,1.5%,1.74%,0.29%,1.92%,-0.46%,-0.25%,3.06%,2.62%,0.83%
Cc1ccc(NC(=O)c2ccnc(N3CCCC3)c2)cc1-c1ccc(C(=O)NCC2CC2)cc1,2.23%,-2.06%,-0.65%,-2.31%,-0.77%,0.1%,-1.68%,5.39%,2.22%,1.09%
Cc1nnc(-c2ccc(C)c(-c3ccc(C(=O)Nc4cccc(C#N)c4)cc3)c2)o1,0.99%,2.18%,1.76%,0.5%,0.89%,-0.92%,2.05%,0.8%,3.76%,1.49%
Cc1cc(O)cc(C)c1/C=C/c1cncc(-c2nn[nH]n2)c1,2.02%,-1.63%,-1.78%,-2.41%,-0.54%,0.1%,2.35%,1%,5.67%,-3.08%
O=C1Nc2ccc(C(=O)c3ccco3)cc2C1=Cc1cc(Cl)c(O)c(Cl)c1,3.22%,1.97%,4.78%,1.38%,3.32%,-0.57%,1.37%,4.29%,7.64%,1.31%
CCn1c(-c2nonc2N)nc2cncc(C(=O)N3CC[C@H](N)C3)c21,9.36%,49.1%,82.2%,5.69%,45.5%,43.9%,74.5%,51.2%,88.3%,6.77%
O=C(Nc1n[nH]c2nc(-c3ccco3)c(Br)cc12)C1CC1,2%,1.31%,2.05%,0.29%,0.28%,1.29%,-0.77%,3.62%,2.72%,0.45%
NC(=O)c1cccc(Nc2nccc(Nc3cccc4[nH]ncc34)n2)c1,-1.42%,7.26%,10.7%,-0.39%,14.6%,0.67%,2.07%,-3%,5.2%,0.25%
N#Cc1c(NC(=O)c2cccc3ccccc23)sc2c1CCCC2,1.52%,1.59%,1.98%,0.26%,1.22%,1.24%,-1.28%,3.52%,3.65%,2.48%
COc1ccc(COc2ccc(Cc3cnc(N)nc3N)cc2OC)cc1,1.69%,4.69%,1.52%,1.05%,1.13%,3.26%,2.56%,1.31%,-0.03%,2.11%
c1cnn2ncc(-c3ccnc(Nc4ccc5c(c4)OCCO5)n3)c2c1,4.84%,1.74%,7.09%,2.47%,20.4%,1.95%,4.36%,4.51%,8.26%,1.93%
COc1cc(C=NNc2ncnc3c2cnn3-c2ccccc2)ccc1O,3.92%,1.37%,1.88%,0.49%,3.62%,1.19%,4.02%,3.68%,0.52%,1.8%
COC(=O)Nc1nc2cc(Oc3cccc(NC(=O)Nc4cc(C(F)(F)F)ccc4F)c3)ccc2[nH]1,1.08%,2.29%,4.75%,0.42%,0.96%,0.04%,2.71%,0.61%,-1.2%,1.08%
